# Experiments:
# Settings in all cases: concentration: 1 μM, replicates: in singlicate; n = 1
# PLK2 = system: PLK2
# PLK3 = system: PLK3
# PLK4 = system: PLK4
# PRKCD = system: PRKCD
# PRKCE = system: PRKCE
# PRKCH = system: PRKCH
# PRKCI = system: PRKCI
# PRKCQ = system: PRKCQ
# PRKD1 = system: PRKD1
# PRKD2 = system: PRKD2
# 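Also: KINOMEscan kinase panel screen.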
SMILES,%Inh (PLK2),%Inh (PLK3),%Inh (PLK4),%Inh (PRKCD),%Inh (PRKCE),%Inh (PRKCH),%Inh (PRKCI),%Inh (PRKCQ),%Inh (PRKD1),%Inh (PRKD2)
Cl.c1ccc(-c2ccc3c(Nc4ccc5[nH]ccc5c4)ccnc3c2)nc1 [GW440138],0%,0%,9%,0%,11%,12%,0%,0%,1%,2%
O=C(Nc1cccc(Oc2ccc3nc(NC(=O)C4CC4)cn3n2)c1)c1ccccc1C(F)(F)F,0%,4%,0%,3%,6%,0%,28%,0%,0%,0%
COCCOCCOc1cc2ncc3c4ccc(C#N)cc4[nH]c3c2cc1OC,0%,0%,13%,0%,11%,0%,33%,35%,0%,0%
Cl.NC(=O)c1cccc(Nc2nccc(Nc3ccc(Oc4c(Cl)cccc4Cl)c(Cl)c3)n2)c1 [GW659009],0%,30%,0%,0%,0%,0%,0%,0%,0%,0%
O=C(NC1CCN(c2ccnc(Nc3ccc(F)cc3)n2)C1)c1cc2ccccc2s1 (stereo not shown) [GSK1379716],0%,0%,1%,0%,2%,30%,15%,16%,21%,28%
Cc1cccc(Nc2nc(N[C@H]3CCNC3)ncc2C(N)=O)c1.Cl [GSK2197149],1%,0%,0%,58%,86%,41%,0%,41%,49%,55%
Cc1ccc(S(=O)(=O)Nc2ccc(Nc3nccc(Nc4cccc5[nH]ncc45)n3)cc2)cc1 [GSK581271],0%,0%,1%,0%,0%,0%,7%,0%,0%,0%
O=C(Nc1n[nH]c2cc(-c3ccoc3)ccc12)C1CC1 [SB-738481],3%,12%,10%,4%,12%,0%,0%,0%,0%,0%
CCCCc1nn2ncccc2c1-c1ccnc(Nc2ccc(N3CCN(C)CC3)cc2)n1 [GW684941],0%,0%,74%,0%,14%,0%,17%,0%,63%,55%
COc1ccc(Nc2nccc(N3CCC(NC(=O)Nc4cccc(OC)c4)C3)n2)cc1 (stereo not shown) [GSK1379742],0%,0%,0%,1%,0%,5%,0%,0%,3%,0%
Cl.Cl.NCC(NCc1ccc(-c2ccnc3[nH]ccc23)s1)c1ccccc1 (stereo not shown) [GSK1321565],5%,0%,49%,91.1%,84%,85%,0%,55%,0%,21%
Cn1cc(-c2ccc3c(c2)CCN3C(=O)Cc2cccc(F)c2)c2c(N)ncnc21 [GSK2603358],0%,6%,0%,0%,14%,24%,30%,0%,0%,0%
O=c1[nH]cc(-c2ccc(N3CCOCC3)cc2)c2sc(-c3cn[nH]c3)cc12 [GSK2276055],18%,0%,17%,0%,0%,0%,17%,21%,0%,30%
Clc1ccc(-c2nn3ncccc3c2-c2ccnc(Nc3ccc4c(c3)OCCO4)n2)cc1 [GW829116],0%,7%,2%,0%,1%,0%,0%,22%,0%,1%
CC(C)c1nc(-c2cccc(NS(=O)(=O)c3c(F)cccc3F)c2F)c(-c2ccnc(Nc3ccc(N4CCOCC4)nc3)n2)s1 [GSK2008607],0%,4%,100%,0%,0%,22%,36%,18%,93.8%,99.2%
CN(C)S(=O)(=O)c1cc(-c2ccc3nccc(-c4cccc(S(N)(=O)=O)c4)c3c2)cnc1N [GSK1669921],2%,0%,0%,0%,15%,29%,7%,10%,0%,0%
